Measurements taken from PubChem BioAssay.
A number with no mark means an inactive call. The rule behind the calls is not given here.

target: Pantothenate synthetase (Mycobacterium tuberculosis (strain ATCC 25618 / H37Rv)) (UniProt P9WIL5); experiment: Coupled enzyme confirmation of inhibitors against recombinant Mtb PanC (AID 375); settings: coupled enzyme assay; at 10 µM, active compounds read high;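 note: 0% = full reaction with vehicle and 100% = no enzyme background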
Sequence (P9WIL5 whole entry, looked up): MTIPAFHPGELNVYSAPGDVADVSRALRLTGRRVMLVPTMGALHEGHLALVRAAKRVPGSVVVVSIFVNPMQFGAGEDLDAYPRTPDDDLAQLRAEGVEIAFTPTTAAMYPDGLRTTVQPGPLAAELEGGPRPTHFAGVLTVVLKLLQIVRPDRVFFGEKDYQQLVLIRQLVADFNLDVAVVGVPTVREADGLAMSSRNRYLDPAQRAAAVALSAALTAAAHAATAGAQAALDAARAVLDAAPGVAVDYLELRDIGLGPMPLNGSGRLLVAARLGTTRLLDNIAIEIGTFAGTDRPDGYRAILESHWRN

Row | SMILES | inhibition [%]
1 | CCCC(=O)O[C@]1(C(=O)COC(C)=O)CC[C@H]2[C@@H]3C[C@H](F)C4=CC(=O)C=C[C@]4(C)[C@@]3(F)[C@@H](O)C[C@@]21C | 0
2 | CCc1nnc(NC(=O)OCc2ccccc2)s1 | 0
3 | CCCCNC(=O)OC(C)CNC(=O)Oc1cccc(C)c1 (stereo not given) | 0
4 | COc1cccc(/C=N/n2c(-c3ccco3)nc3ccccc3c2=O)c1 | 1
5 | CCOC(=O)c1c(C)n(C)c2ccc(OC)c(NC(=O)CCN3CCSCC3)c12 | 2
6 | CCOc1cc(C(=O)Nc2ccon2)cc(OCC)c1OCC | 8
7 | COc1ccc(-n2cc(-c3ccccc3)c3c(N4CCN(CCO)CC4)ncnc32)cc1 | 0
8 | CCc1nc(N)nc(N)c1-c1ccc(Cl)cc1 | 0
9 | O=C(CN1CCN(Cc2ccc3c(c2)OCO3)CC1)N1CCc2[nH]c3ccc(F)cc3c2C1 | 0
10 | CCOC(=O)c1cccc(NC(=O)CNS(=O)(=O)c2cccs2)c1 | 0
11 | Cc1ccc2oc(=O)c3cnn(CC(=O)N4CCCCC4C)c3c2c1 (stereo not given) | 0
12 | CC(C)(C)NC(=O)CN(C(=O)CS(=O)CC(=O)Nc1ccc(F)cc1)c1ccc(Cl)cc1 (stereo not given) | 0
13 | CN(Cc1nc(-c2ccncc2)no1)S(=O)(=O)c1ccccc1 | 6
14 | Cn1c(SCC(=O)Nc2cccc3ccccc23)nc(O)cc1=O | 0
15 | COc1cccc(OC)c1C(=O)Nc1ccccc1N1CCCC1 | 2
16 | CC1=C/C(=C/N(C)c2ccccc2)C(=O)S1 | 1
17 | Cn1c(Cc2csc(N)n2)nnc1SCC(=O)NC1CCCCC1 | 4
18 | Cc1ccc(/C=c2\s/c(=C(/C#N)C(=O)N3CCCC3)n(Cc3ccco3)c2=O)s1 | 0
19 | CCCCC(=O)Nc1c(O)c2ccccc2[nH]c1=O | 0
20 | COc1ccc(N2CCN(Cc3nc4ccccc4c(=O)[nH]3)CC2)cc1 | 0

Row | SMILES | inhibition [%]
21 | Cn1c(Cc2csc(N)n2)nnc1SCC(=O)NCc1ccccc1 | 3
22 | Cc1nc2ccccc2c2oc(C(=O)NCc3ccccn3)cc12 | 2
23 | Cc1ccc(NC(=O)CSc2nnc(-c3ccncc3)n2C)cc1C | 0
24 | Cc1ccccc1N(C)S(=O)(=O)c1ccc2[nH]cc(C(=O)NCC3CCCO3)c(=O)c2c1 (stereo not given) | 10
25 | Cc1oc2c(CN3CCOCC3)c(O)ccc2c(=O)c1-c1ccc(Br)cc1 | 0
26 | CCN(CC(=O)NC1CCS(=O)(=O)C1)C(=O)C(c1ccccc1)c1ccccc1 (stereo not given) | 1
27 | O=C(C1CCC(CNS(=O)(=O)c2cccc3cccnc23)CC1)N1CCCC1 (stereo not given) | 0
28 | COC(=O)c1nn(-c2ccc(-c3ccccc3)cc2)cc1O | 0
29 | CCSc1nnc(-c2cccs2)o1 | 0
30 | COCCSc1nnc(NC(=O)Cc2ccccc2OC)s1 | 4
31 | O=C(c1c(F)cccc1F)N(Cc1ccccn1)C1CCCC1 | 1
32 | COCCn1nnnc1C(c1cccs1)N1CCN(c2cc(C)ccc2C)CC1 (stereo not given) | 0
33 | COC(=O)c1ccccc1NC(=O)COc1ccc(S(=O)(=O)N2CCCC2)cc1C | 0
34 | CO/C([O-])=N/c1c[n+](-c2ccc(C)cc2)no1 | 0
35 | O=C(Nc1ccc(N2CCN(Cc3ccccc3Cl)CC2)cc1)c1cccnc1 | 4
36 | COc1ccc(CCNC(=O)CN(c2ccccc2OC)S(C)(=O)=O)cc1 | 0
37 | CCn1cc(C(=O)NCC2COc3ccccc3O2)c2cc(OC)c(OC)cc2c1=O (stereo not given) | 11
38 | Nc1[nH]nc2nc(N3CCCC3)nc(-c3ccccc3)c12 | 0
39 | CCc1nnc(NC(=O)c2cc3ccccc3oc2=O)s1 | 2
40 | COc1ccc(C2C(C(=O)Nc3cccnc3)=C(C)Nc3nc(-c4cccs4)nn32)cc1OC (stereo not given) | 6
